Results published in PubChem BioAssay (NCI).
About 83,000 compounds went through this panel and 20% of them were active in at least one assay; those are over-represented in the sample as a whole.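 Activity criterion: percent growth below 10, measured after cells in 96-well plates were exposed to a single compound concentration for 48 hours.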 Unmarked numbers belong to inactive results. Activity calls are given as the source filed them.

system: NCI-H23 lung; assay: NCI-60 one-dose screen, 48 h (100 = growth as untreated, 0 = no growth, -100 = all killed); details: 10 µM unless noted

Structure (SMILES)	growth
Nc1ccc(S(=O)(=O)O)c2ccc(N=Nc3ccc(N=Nc4ccc(S(=O)(=O)O)cc4)c4ccccc34)c(O)c12	98%
CSc1ccc(-c2n[nH]nc2-c2cc3ccccc3s2)cc1	61.5%
COc1ccc(C(=O)COc2ccc(/C=C3\COc4ccc(OC)cc4C3=O)cc2)cc1	77.6%
COc1cc(C=Nc2oc(-c3ccccc3)c(-c3ccccc3)c2C#N)cc(CN2CCCCC2)c1O	88.6%
O=C1CC[C@H](c2ccc(O)c3c2C(=O)[C@@H]2O[C@@H]2C3=O)c2cccc(O)c21	94.4%
C#CC(F)(F)[C@]1(O)CC[C@H]2[C@@H]3CCC4=CC(=O)CCC4=C3[C@@H](c3ccc(C(C)=O)cc3)C[C@@]21C	38.5%
O=C(Cc1ccccc1Nc1c(Cl)cccc1Cl)NN1C(=O)/C(=C/c2ccc(Br)cc2)SC1=S	97.5%
Cc1nn(-c2cc(=O)[nH]c3ccccc23)c(N)c1C#N	106%
CCn1c(Cc2ccccc2Nc2c(Cl)cccc2Cl)nnc1SCC(=O)NN1C(=O)/C(=C/c2cc(OC)c(O)c(OC)c2)SC1=S	48.3%
Cc1cc(C)nc(SC2=C(Nc3cc(Cl)ccc3O)C(=O)N(Cc3ccccc3)C2=O)n1	91.4% [30 µM]
CCN(CC)c1ccc(/C=N\NC(=O)/C=C/C=C/c2ccc3c(c2)OCO3)c(O)c1	49.7%
N#Cc1cnn(-c2nc3c(Cl)cccc3s2)c1N	82.6%
COc1ccc(S(=O)(=O)N2CC3(COC3)C2)cc1NC(=O)c1[nH]c(C)c2c1CCCCC2=O	59.4%
Cn1cc(C(=O)c2nc(-c3c[nH]c4ccc(F)cc34)no2)c2cc(F)ccc21	88%
O=C1C=C(OCC=C(Cl)Cl)C(=O)c2ccccc21	57.4%
Cc1cc(C)nc(SC2=C(Nc3cccc(Cl)c3)C(=O)N(Cc3ccccc3)C2=O)n1	82% [30 µM]
O=c1cc(CSc2nnc(-c3ccc(F)cc3)o2)c2ccc3ccccc3c2o1	84.3%
CCCn1c(=O)[nH]c(N)c([C@H]2c3ccccc3Oc3[nH]c(=O)n(CCC)c(=O)c32)c1=O	86.2%
O=C(CCN1C(=O)/C(=C/c2ccc(Cl)cc2)SC1=S)NCCCN1CCOCC1	101%
Cc1nc2ccccc2n1C(=O)C[C@@H]1NC(=S)NC1=O	95.5%

Structure (SMILES)	growth
O=C(N=Nc1c(O)[nH]c2ccc(Br)cc12)c1cc(-c2ccccc2)on1	96.9%
C=C(C)C(=O)Nc1ccc(NC(C)C)cc1	113%
CC(O)CN1CC(O)=C(c2nc3ccccc3s2)C1=N (centres undefined)	83%
O=c1c2c3c(sc2nc(N/N=C/c2cn(-c4ccccc4)nc2-c2ccc(Cl)cc2)n1Cc1ccccc1)CCCC3	106%
COc1cccc(-c2nn(C(C)(C)C)cc2-c2ccnc(NCCCNS(=O)(=O)c3ccc(C)cc3)c2)c1	105%
CSc1nc(Nc2cccc(NC(=O)CCl)c2)c(C#N)c(-c2cccc([N+](=O)[O-])c2)n1	40.3%
CSc1nc(Nc2cccc(NC(=O)/C(C#N)=C/c3c(Cl)cccc3Cl)c2)c(C#N)c(-c2cccc([N+](=O)[O-])c2)n1	57.9%
COc1ccc(-c2nc3ccc(-c4nc5ccc(N6CCN(c7ccccc7)CC6)cc5[nH]4)cc3[nH]2)cc1OC	-21.4% (active)
COc1ccc(CCNc2nc3c(c(=O)n(Cc4ccc(Br)cc4)c(=O)n3C)n2C)cc1OC	84.1%
C=CCSSc1ncnc2c1ncn2C1OC(CO)C(O)C1O (centres undefined)	39.7%
Cc1ccc(NC(=O)C2CCC(CN3CCN(C)CC3)CC2)cc1Nc1nccc(-c2cccnc2)n1 (centres undefined)	96.1%
COc1cc(/C=C/c2cc(O)c3cc(C(C)=O)c(=O)oc3c2)cc2c1O[C@]1(C)CC[C@@H](O)C(C)(C)[C@H]1C2	52.1%
C=CC(=O)Nc1cccc(Nc2nc(SC)nc(-c3cccc([N+](=O)[O-])c3)c2C#N)c1	44.8%
N#C/C(=C\c1ccc(-c2cc(C(F)(F)F)ccc2Cl)o1)c1nc(-c2ccco2)cs1	93.7%
COCCNc1ccc2c3c(cccc13)C(=O)N(CCN(C)C)C2=O	25.6%
C=CC(=O)Nc1cccc(-c2nc(SC)nc(NCc3ccccc3)c2C#N)c1	61.1%
COC(=O)c1cccc(NC(=O)c2ccc(-c3cccc(N)c3)o2)c1	97.5%
N#Cc1c(-c2ccc(Cl)cc2)nc(N=Nc2c(O)[nH]c3ccc(Cl)cc23)nc1N1CCOCC1	84.8%
N#CN1CCC[C@H]1C(=O)N1CCc2c(-c3[nH]nc4ncccc34)cccc21	4.9% (active)
